Compounds without any hit were thinned out: in the full panel of roughly 79,000, 15% have a hit. Activity calls are given as the source filed them. Cut-off read from the data, not from the text of the source: active = growth inhibition above about 70%; inactive = the rest.
Experiments:
[1] = NCI Yeast Anticancer Drug Screen. Data for the rad52 strain (AID 147);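 note: 0% = growth of vehicle-treated control cultures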; conditions: S. cerevisiae rad52 mutant growth inhibition, hits give high values
Summary of the method: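 Compounds are applied to a genetically defined yeast strain lacking normal DNA damage repair, and inhibition of growth is expressed relative to cultures given vehicle only.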

[2] = NCI Yeast Anticancer Drug Screen. Data for the wt1 strain (AID 149);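 note: 0% = growth of vehicle-treated wt1 cultures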; conditions: S. cerevisiae wt1 strain (SPY 50644) growth inhibition, hits give high values
Summary of the method: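 The wt1 strain was treated with compounds, and growth was compared with vehicle-treated cultures to give inhibition.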

[3] = NCI Yeast Anticancer Drug Screen. Data for the rad50EPP+ strain (AID 151);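 note: 0% = growth of vehicle-treated control cultures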; conditions: S. cerevisiae rad50 mutant strain, hits give high values
Summary of the method: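 Compounds were applied to the rad50EPP+ yeast strain, which bears a defined DNA repair alteration, and growth inhibition was determined relative to vehicle-treated cultures.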

[4] = NCI Yeast Anticancer Drug Screen. Data for the rad50 strain (AID 155);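 note: 0% = growth of vehicle-only cultures of the same strain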; conditions: S. cerevisiae rad50 strain growth inhibition, hits give high values
Summary of the method: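 Cells are treated with compound, grown, and their growth is then scored against vehicle-only cultures of the same repair-deficient yeast strain.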

[5] = NCI Yeast Anticancer Drug Screen. Data for the mec2-1 strain (AID 157); conditions: S. cerevisiae mec2-1 strain, hits give high values
Summary of the method: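 Strain: mec2-1 (DNA repair/cell cycle alteration). Compound exposure, then growth measured; inhibition expressed relative to vehicle.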

[6] = NCI Yeast Anticancer Drug Screen. Data for the sgs1 mgt1 strain (AID 161);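 note: 0% = growth of cultures given vehicle only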; conditions: S. cerevisiae sgs1 mgt1 strain, hits give high values
Summary of the method: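 Test agents were incubated with a DNA-repair-mutant yeast strain. Growth was then read and compared against vehicle-treated controls.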

[7] = NCI Yeast Anticancer Drug Screen. Data for the cln2 rad14 strain (AID 165);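 note: 0% = growth equal to vehicle treated cultures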; conditions: S. cerevisiae cln2 rad14 strain, hits give high values
Summary of the method: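 Compounds are applied to the cln2 rad14 yeast strain, and growth is then compared with that of vehicle-treated cultures to give inhibition.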

[8] = NCI Yeast Anticancer Drug Screen. Data for the bub3 strain (AID 167); conditions: S. cerevisiae bub3 mutant strain, hits give high values
Summary of the method: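 Part of a panel of yeast mutants defective in DNA damage repair or cell cycle regulation. Each strain is grown with compound, and inhibition is calculated relative to solvent-treated cultures.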

[9] = NCI Yeast Anticancer Drug Screen. Data for the wt2 strain (AID 169);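 note: 0% = growth of vehicle-treated yeast cultures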; conditions: S. cerevisiae wt2 strain growth inhibition, hits give high values
Summary of the method: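 This strain belongs to a panel of yeast strains with defined genetic alterations in DNA damage repair or cell cycle control. Compounds are applied, and growth inhibition is measured against vehicle-treated cultures.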

[10] = NCI Yeast Anticancer Drug Screen. Data for the sgs1 strain (AID 173);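 note: 0% = growth of vehicle-only control cultures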; conditions: S. cerevisiae sgs1 mutant, hits give high values
Summary of the method: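 Growth of a yeast strain bearing a defined genetic alteration is measured after compound treatment. Inhibition is expressed relative to vehicle-only controls.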

[11] = NCI Yeast Anticancer Drug Screen. Data for the rad18 strain (AID 177); conditions: S. cerevisiae rad18 mutant growth inhibition, hits give high values
Summary of the method: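 Growth of the mutant yeast strain after compound exposure, normalised to vehicle-only cultures.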

[12] = NCI Yeast Anticancer Drug Screen. Data for the CLN2oe strain (AID 163);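 note: 0% = growth of vehicle-only control cultures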; conditions: S. cerevisiae CLN2oe strain, hits give high values
Summary of the method: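 Growth of a genetically modified yeast strain is measured after compound exposure and compared with cultures given vehicle alone.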

[13] = NCI Yeast Anticancer Drug Screen. Data for the mlh1 strain (AID 171);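 note: 0% = growth of vehicle-treated control cultures of the same strain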; conditions: S. cerevisiae mlh1 strain growth inhibition, hits give high values
Summary of the method: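 Growth of the mutant yeast strain after compound exposure, expressed as inhibition relative to vehicle-only controls.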

[14] = NCI Yeast Anticancer Drug Screen. Data for the mlh1 rad18 strain (AID 175); conditions: S. cerevisiae mlh1 rad18 strain growth inhibition, hits give high values
Summary of the method: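 Read-out is yeast growth inhibition, calculated against vehicle-only controls. The compound was applied to a strain engineered with DNA damage repair alterations.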

[15] = at 5.0 µM (retest, dose inferred, filed as 0.5)
[16] = at 50.0 µM (retest, dose inferred, filed as 5.0)

Measured: growth inhibition

CCOC(=O)C1=C(C)NC(C)=C(C(=O)OCC)C1c1ccc(C)cc1
active: [1]; at 33.0 µM 97% | [1]; at 100.0 µM 95% | [2]; at 33.0 µM 97% | [2]; at 100.0 µM 96% | [4]; at 33.0 µM 96% | [4]; at 50.0 µM 88.7% | [4]; at 100.0 µM 96% | [5]; at 33.0 µM 97% | [5]; at 50.0 µM 91.5% | [5]; at 100.0 µM 95% | [6]; [16] 75% | [6]; at 50.0 µM 91.8% | [7]; at 50.0 µM 90% | [8]; at 3.7 µM 78% | [8]; at 11.0 µM 91% | [8]; at 33.0 µM 97% | [8]; [16] 90% | [8]; at 50.0 µM 91.3% | [8]; at 100.0 µM 95% | [9]; at 33.0 µM 96% | [9]; at 100.0 µM 96% | [10]; at 33.0 µM 98% | [10]; at 100.0 µM 96% | [11]; at 33.0 µM 96% | [11]; at 100.0 µM 96%
inactive: [1]; at 1.2 µM 27% | [1]; at 3.7 µM 43% | [1]; at 11.0 µM 64% | [2]; at 1.2 µM 28% | [2]; at 3.7 µM 19% | [2]; at 11.0 µM 57% | [3]; at 1.2 µM -21% | [3]; at 3.7 µM -27% | [3]; at 11.0 µM -25% | [3]; at 33.0 µM -13% | [3]; at 100.0 µM 27% | [4]; at 1.2 µM 30% | [4]; at 3.7 µM 31% | [4]; [15] -24% | [4]; at 11.0 µM 59% | [4]; [16] 21% | [5]; at 1.2 µM 27% | [5]; at 3.7 µM -6% | [5]; [15] -24% | [5]; at 11.0 µM 39% | [5]; [16] 7% | [6]; [15] -20% | [7]; [15] -31% | [7]; [16] 29% | [8]; at 1.2 µM 61% | [8]; [15] -13% | [9]; at 1.2 µM 5% | [9]; at 3.7 µM 7% | [9]; at 11.0 µM 53% | [10]; at 1.2 µM 15% | [10]; at 3.7 µM 21% | [10]; at 11.0 µM 66% | [11]; at 1.2 µM -2% | [11]; at 3.7 µM -2% | [11]; at 11.0 µM 20%

CCCCCC#CCOC(=O)C(=[N+]=[N-])P(=O)(c1ccccc1)c1ccccc1
inactive: [1]; at 1.2 µM 7% | [1]; at 3.7 µM 16% | [1]; at 11.0 µM 7% | [1]; at 33.0 µM 10% | [2]; at 1.2 µM 3% | [2]; at 3.7 µM -2% | [2]; at 11.0 µM 3% | [2]; at 33.0 µM -2% | [3]; at 1.2 µM 21% | [3]; at 3.7 µM 13% | [3]; at 11.0 µM 26% | [3]; at 33.0 µM 14% | [3]; at 100.0 µM 6% | [4]; at 1.2 µM 14% | [4]; at 3.7 µM 21% | [4]; [15] -6% | [4]; at 11.0 µM 13% | [4]; at 33.0 µM 13% | [5]; at 1.2 µM 11% | [5]; at 3.7 µM 7% | [5]; [15] -6% | [5]; at 11.0 µM -3% | [5]; at 33.0 µM -4% | [6]; [15] 8% | [6]; [16] 46% | [12]; at 1.2 µM 7% | [12]; at 3.7 µM 5% | [12]; at 11.0 µM 9% | [12]; at 33.0 µM -1% | [7]; [15] 37% | [8]; at 1.2 µM 1% | [8]; at 3.7 µM 0% | [8]; [15] 8% | [8]; at 11.0 µM -23% | [8]; at 33.0 µM -23% | [9]; at 1.2 µM 4% | [9]; at 3.7 µM 10% | [9]; at 11.0 µM 5% | [9]; at 33.0 µM 5% | [13]; at 1.2 µM 28% | [13]; at 3.7 µM 23% | [13]; at 11.0 µM 26% | [13]; at 33.0 µM 20% | [10]; at 1.2 µM 17% | [10]; at 3.7 µM 21% | [10]; at 11.0 µM 15% | [10]; at 33.0 µM 16% | [14]; [15] 22% | [11]; at 1.2 µM 7% | [11]; at 3.7 µM 8% | [11]; at 11.0 µM 7% | [11]; at 33.0 µM 14%
active: [1]; at 100.0 µM 96% | [2]; at 100.0 µM 96% | [4]; [16] 94% | [4]; at 50.0 µM 87.8% | [4]; at 100.0 µM 95% | [5]; [16] 97% | [5]; at 50.0 µM 90.5% | [5]; at 100.0 µM 95% | [6]; at 50.0 µM 90.8% | [12]; at 100.0 µM 96% | [7]; [16] 96% | [7]; at 50.0 µM 86.7% | [8]; [16] 95% | [8]; at 50.0 µM 89.3% | [8]; at 100.0 µM 95% | [9]; at 100.0 µM 97% | [13]; at 100.0 µM 97% | [10]; at 100.0 µM 98% | [14]; [16] 96% | [14]; at 50.0 µM 87% | [11]; at 100.0 µM 96%
